Screening data as filed in PubChem BioAssay.
Sampled rows, rich in hits. Any-hit rate of the full collection: about 1.4%.
RXFP1 ag: activates the human relaxin receptor RXFP1. Q9HBX9. 370,000 tested, 0.3% active. Potency, µM (doses to about 57.5 µM), actives largely listed as activators. HEK293T-RXFP1 cAMP TR-FRET, 30 min; response scale: percent of porcine relaxin response, buffer zero; note: nearly all actives have a fitted effect of over 60% in size
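HEK293T cells stably expressing RXFP1 were pretreated with the PDE4 inhibitor Ro 20174, exposed to compounds for 30 min at 37C, lysed, and cAMP was read by TR-FRET. Data normalized to buffer (basal) and 29 nM porcine relaxin (100%).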
KCNH2 3.1 inh: blocks the human KCNH2 3.1 channel isoform; activity change, % (tested at about 1.8 µM); U2OS KCNH2 3.1, thallium flux FluxOr; hits give low values; 340,000 tested, 0.95% active; AID 720553;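 active = maximum activity change below -70%; inconclusive = maximum activity change from -70% to -50%; inactive = maximum activity change above -50%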;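 note: thallium influx rate constant from kinetic fluorescence after stimulation buffer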
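FluxOr-based Tl+ influx in U2OS cells transduced with KCNH2 3.1 virus; rate constants normalized to DMSO controls.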
KCNH2 WT inh: KCNH2 (human, wildtype) channel inhibition; 340,000 tested, 0.37% active; U2OS, BacMam KCNH2, thallium flux FluxOr; hits give low values; activity change, % at 1.84 µM; Q12809;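 active = maximum activity change below -70%; inconclusive = maximum activity change between -70% and -50%; inactive = maximum activity change above -50%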
Target sequence (Q12809 whole entry, looked up): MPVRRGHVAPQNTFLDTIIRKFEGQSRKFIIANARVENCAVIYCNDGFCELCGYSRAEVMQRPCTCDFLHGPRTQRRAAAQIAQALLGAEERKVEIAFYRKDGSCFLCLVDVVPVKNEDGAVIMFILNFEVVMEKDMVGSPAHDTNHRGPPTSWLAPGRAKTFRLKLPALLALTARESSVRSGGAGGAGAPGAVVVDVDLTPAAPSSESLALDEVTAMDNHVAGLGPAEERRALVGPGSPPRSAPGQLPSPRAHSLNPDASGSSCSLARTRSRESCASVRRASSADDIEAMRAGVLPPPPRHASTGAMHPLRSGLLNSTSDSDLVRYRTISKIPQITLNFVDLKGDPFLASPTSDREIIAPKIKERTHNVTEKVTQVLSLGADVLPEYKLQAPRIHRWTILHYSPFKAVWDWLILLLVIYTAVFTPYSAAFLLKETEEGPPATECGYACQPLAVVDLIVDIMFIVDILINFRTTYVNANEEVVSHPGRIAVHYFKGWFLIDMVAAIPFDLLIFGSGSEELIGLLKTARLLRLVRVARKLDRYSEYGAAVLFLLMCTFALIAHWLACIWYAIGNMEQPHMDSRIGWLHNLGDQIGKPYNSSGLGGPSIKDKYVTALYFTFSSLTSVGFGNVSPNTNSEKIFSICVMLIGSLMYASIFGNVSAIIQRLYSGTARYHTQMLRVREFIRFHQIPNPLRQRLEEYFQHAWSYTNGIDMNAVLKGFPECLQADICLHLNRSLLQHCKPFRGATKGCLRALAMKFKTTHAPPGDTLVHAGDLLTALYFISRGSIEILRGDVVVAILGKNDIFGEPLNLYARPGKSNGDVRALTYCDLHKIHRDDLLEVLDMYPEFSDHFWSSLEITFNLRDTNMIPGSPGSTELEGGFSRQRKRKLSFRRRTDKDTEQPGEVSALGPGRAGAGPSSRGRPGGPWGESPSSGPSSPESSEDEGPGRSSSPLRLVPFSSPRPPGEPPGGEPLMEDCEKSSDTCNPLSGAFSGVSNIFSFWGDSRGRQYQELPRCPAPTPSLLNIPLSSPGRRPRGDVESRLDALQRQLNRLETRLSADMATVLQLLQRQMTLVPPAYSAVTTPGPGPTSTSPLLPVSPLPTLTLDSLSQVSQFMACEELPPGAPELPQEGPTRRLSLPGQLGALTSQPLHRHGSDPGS
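U2OS cells transduced with wild-type KCNH2 virus are loaded with FluxOr dye for 45 min, and thallium flux is measured in kinetic reads before and after stimulation buffer. Rate constants are normalized to DMSO controls.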
Glioma ERSR ind: inducers of ER stress response in human glioma cells | U87-MG GRP78 promoter luciferase reporter, 16 h | Potency, µM, most hits filed as activators | 420,000 tested, 0.02% active | AID 602332; note: series mostly up to about 76 µM; nearly all actives have a fitted effect of over 35% in size
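Stably transfected U87-MG human glioma cells carrying a GRP78-based luminescent sensor were seeded at 1000 cells/well, pin-dosed with compounds and incubated 16 h. Luciferase reagent was then added, and end-point luminescence was read after 10 min at room temperature.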
RXFP1 antagonist: RXFP1 (human) relaxin receptor antagonism | 350,000 tested, 0.59% active | activity change, negative = inhibition, % at 57.5 µM | Q9HBX9 | HEK293-RXFP1, relaxin-stimulated cAMP HTRF, 30 min; hits give low values;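 active = activity change of -60% or lower, but not beyond a set lower limit; inconclusive = change between -60% and -40%, or beyond the set limit; inactive = change above -40%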
PTHR1 agonist: agonists of human PTHR1 parathyroid hormone receptor. Q03431. HEK293 GP2 PTHR1 cells, GloSensor cAMP luminescence, 1 h. Potency, µM (highest dose often 115 µM), usual class: activators. 410,000 tested, 0.075% active. AID 743266; note: nearly all actives have a fitted effect of over 55% in size
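HEK-293-derived GP2 cells expressing PTHR1 and a GloSensor cAMP reporter, 3,000/well, plated overnight, given luciferin plus IBMX (each 0.5 mM as added) for 1 h at 37 °C, then compound for 1 h at 37 °C. Luminescence was read after 15 min at room temperature.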
Each line names hits and unclear results; the compound was inactive in the other large screens; ! = not active in a repeat. Unless noted, calls come from the whole dose curve; as a rule, active = well fitted curve in the direction sought with a large enough effect; inconclusive = small, poorly fitted or top-dose-only effect, or another doubt; inactive = no such curve, though single readings can be large; an effect the other way counts as inactive or inconclusive.

O=C(c1cc2ccccc2oc1=O)N(Cc1cccs1)C1CCS(=O)(=O)C1 (stereo unspecified)	KCNH2 3.1 inh -163, KCNH2 WT inh -174
CO[C@H]1[C@H](NC(=O)C(C)C)c2ccccc2C12CCN(Cc1c(C)nn(C)c1Cl)CC2	none (no result: RXFP1 ag, KCNH2 3.1 inh, KCNH2 WT inh, RXFP1 antagonist, PTHR1 agonist)
C=CCNC(=S)N/N=C/c1ccccc1OCCOc1ccccc1	none
OC(CNC1CCCC1)COc1ccc(-c2ccccc2)cc1 (stereo unspecified)	KCNH2 3.1 inh -71
Cc1ccc(-c2cc(C(=O)NCc3cnn(C)c3C)c3cc(Br)ccc3n2)cc1	RXFP1 ag 28.2µM!
CC(=O)N1CCc2c(sc(NC(=O)C3CCCN3S(=O)(=O)c3cccs3)c2C(N)=O)C1 (stereo unspecified)	none
CCN(CC)S(=O)(=O)c1ccc(C(=O)NCc2n[nH]c(=S)n2-c2ccc(Cl)c(Cl)c2)cc1	RXFP1 antagonist -63.6
NNC(=O)CN1C(c2cccc(Cl)c2)=Nc2ccc(Br)cc2C1c1ccccc1 (stereo unspecified)	none
COc1cc(NC(=O)c2c(OC)cccc2OC)ccc1NC(=O)c1cc2ccccc2o1	none
O=C(Cc1cccs1)Nc1cccc(C(=O)Nc2ccco2)c1	KCNH2 3.1 inh -70
O=C(CC1C(=O)NCCN1Cc1ccc(-c2ccccc2)cc1)NCC1CC1 (stereo unspecified)	RXFP1 antagonist -61.3
COc1ccc(C(=O)OCc2c(-c3ccccc3)ncc3ccccc23)cc1	KCNH2 3.1 inh -70 (no result: RXFP1 ag, RXFP1 antagonist)
Cc1ccc(NC(=O)C2CCCN(C(=O)c3ccc(Cl)cc3)C2)cc1C (stereo unspecified)	KCNH2 3.1 inh -121.7
CCOc1ccccc1CN1CCNC(=O)C1CC(=O)NCCC1=CCCCC1 (stereo unspecified)	KCNH2 3.1 inh -109.2
COc1ccc(CN2C(=O)c3cccnc3C2=O)cc1S(=O)(=O)N1CC(C)Oc2ccccc21 (stereo unspecified)	RXFP1 ag inconclusive
O=C/C=C/c1ccc(O)cc1	none (no result: RXFP1 ag, KCNH2 3.1 inh, KCNH2 WT inh, RXFP1 antagonist, PTHR1 agonist)
COc1ccc(CN2CCOCCOCCN(Cc3ccc(OC)cc3)CCOCCOCC2)cc1	KCNH2 3.1 inh -74
COc1ccc([C@H]2C=C(C(=O)O)O[C@@H](OCCCCO)C2)cc1	none (no result: RXFP1 antagonist)
Cc1cc(C)cc(NC(=O)C2C3C=CC4(O3)C2C(=O)N(CCCN2CCCC2)C4C(=O)NC2CCCC(C)C2C)c1 (stereo unspecified)	none
O=C(CN1CCC(C(O)(c2ccccc2)c2ccccc2)CC1)Nc1ccccc1	KCNH2 3.1 inh -80
O=C(c1ccccc1)N1CCc2[nH]nc(-c3ccccc3)c2C1	KCNH2 3.1 inh -93.6
Cc1ccc(F)cc1NC(=O)c1sc2ncn(CC(=O)N3CCN(c4ccccn4)CC3)c(=O)c2c1C	RXFP1 ag 16µM
Cc1ccc(C)c(Cn2c3ccccc3c3cnn(CC(=O)NCCN4CCOCC4)c(=O)c32)c1	none
C[C@H](CO)N1C[C@H](C)[C@@H](CN(C)S(=O)(=O)c2ccccc2)Oc2ccc(NC(=O)Cn3cnnn3)cc2C1=O	KCNH2 3.1 inh -92 (no result: RXFP1 ag, RXFP1 antagonist)
COc1ccc(CCNC(=O)CSCc2ccc([N+](=O)[O-])cc2)cc1OC	KCNH2 3.1 inh -206.0, KCNH2 WT inh -129.5
Cc1sc2ncnc(NCC3(N4CCOCC4)CCCCC3)c2c1C	KCNH2 3.1 inh -72.3
CC1=NN(c2nc(N)nc(/C(C#N)=C/c3ccc([N+](=O)[O-])o3)n2)C(C)(C)C1	KCNH2 3.1 inh -72 (no result: RXFP1 ag)
COc1cccc(NC(=O)CN(C)C(=O)c2ccc(OCC3CCCO3)cc2)c1 (stereo unspecified)	none
C[C@@H]1CN([C@H](C)CO)C(=O)CCCn2nncc2CO[C@@H]1CN(C)C(=O)C1CC1	none (no result: RXFP1 ag)
CCC(=O)O[C@@H](OP(=O)(CCCCc1ccccc1)CC(=O)N1C[C@H](C2CCCCC2)C[C@H]1C(=O)O)C(C)C (stereo partly specified)	none (no result: RXFP1 ag, KCNH2 3.1 inh, KCNH2 WT inh, RXFP1 antagonist, PTHR1 agonist)
OCC1(CCOc2ccccc2)CCN(Cc2cn[nH]c2-c2ccc(F)cc2)CC1	KCNH2 3.1 inh -104, KCNH2 WT inh inconclusive
COc1ccc(C[C@H]2CN3C(=NC[C@@H]3Cc3ccc(O)cc3)N2CCNC(=O)c2ccc(C)c(Br)c2)cc1	KCNH2 WT inh -81 (no result: RXFP1 antagonist)
CCCCN(CCO)c1ncnc2sc(-c3ccccc3)cc12	RXFP1 antagonist -65.5
CCCNC(=O)c1ccc(N2CCC3(CC2)CC(c2cccc(Br)c2)=NO3)c(NC(=O)c2cccc(OC)c2)c1	KCNH2 3.1 inh -72 (no result: RXFP1 antagonist)
CSc1nc2ccc(NC(=O)CSc3nnc(N)s3)cc2s1	KCNH2 3.1 inh -90.6
CCN1CCN(Cc2ccc(NC(=O)c3cc(NC(=O)C(=O)c4c[nH]c5ccccc45)cc(OC)c3)cc2C(F)(F)F)CC1	none
Cc1cc(N)n(-c2ccc([N+](=O)[O-])cc2)n1	none
Cc1ccc(/C=C2/SC(=S)N(c3ccc(S(=O)(=O)Nc4nccs4)cc3)C2=O)cc1	RXFP1 antagonist -67
Cc1cc(C)c2c(CN3CCN(C/C=C/c4ccccc4)CC3)cc(=O)oc2c1	KCNH2 3.1 inh -87, KCNH2 WT inh -101
COc1cc(C(=O)NCCCNc2nc3cc(C)cc(C)c3cc2C#N)cc(OC)c1OC	none
c1csc(CNc2nc(-c3cccs3)nc3ccccc23)c1	KCNH2 3.1 inh inconclusive
CN(C(=O)c1ccccc1NC(=O)C(F)(F)F)c1ccccc1	none
Cc1cc(C)c2c(CN3CCCCC3)cc(=O)oc2c1	none
N=c1c(C(=O)NCC2CCCO2)cc2c(=O)n3ccccc3nc2n1Cc1ccc(Cl)cc1 (stereo unspecified)	KCNH2 3.1 inh -130.6
CCN(CC(=O)Nc1ccccc1OC)C(=O)/C=C/c1cccs1	RXFP1 antagonist -68.8
COc1ccccc1CN1CCNC(=O)C1CC(=O)NCCC1=CCCCC1 (stereo unspecified)	none
COc1ccc(CCNC(=O)c2cc3ccc(Cl)cc3nc2N)cc1	none (no result: RXFP1 ag, KCNH2 3.1 inh, KCNH2 WT inh, Glioma ERSR ind, RXFP1 antagonist)
CCCn1c(/C=C/c2cc[n+](C)cc2)nc2ccccc21	RXFP1 ag 20µM
CCOC(=O)C1CCCN(CC(O)COC(c2ccccc2)c2ccccc2)C1 (stereo unspecified)	KCNH2 3.1 inh -96, KCNH2 WT inh -77
CCc1ccc(CN(Cc2ccco2)C(=O)COc2ccc(Cl)cc2C)cc1	RXFP1 antagonist -68.8 (no result: KCNH2 3.1 inh, KCNH2 WT inh)
Nc1nc2ccccc2n1CCOc1ccccc1Cl	none
O=C(CN1C(=O)NC2(CCCC2)C1=O)NCCN1C(=O)S/C(=C\c2ccccc2F)C1=O	none
Cc1ncc([N+](=O)[O-])n1CC(=O)NC1CCCCC1	none (no result: RXFP1 antagonist)
